Screening data: PubChem, National Center for Advancing Translational Sciences (NCATS)
An excerpt weighted towards active compounds, which were near 21% of everything screened.
Pf growth 96h – P. falciparum growth inhibition at 96 hour, primary screen for plastid delayed-death inhibitors | P. falciparum luciferase reporter growth, 96 h | 6.9% of 320,000 active | Potency, µM (series often up to 28.7 µM), actives largely listed as inhibitors
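Erythrocytes infected with luciferase-expressing P. falciparum were dispensed at 2% hematocrit and 0.05% parasitemia (final), then incubated with compounds 96 hours at 37 C in 5% CO2. Luminescence after detection reagent addition reported growth.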
Pf growth 48h – inhibits P. falciparum growth in the first generation, 48 h; P. falciparum luciferase growth in erythrocytes, 48 h; Potency, µM (top dose mostly 28.7 µM), usual class: inhibitors; 5.9% of 310,000 active; AID 504832
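Parasite viability was followed by luminescence of a genomically integrated firefly luciferase. Cultures held 0.1% parasitemia at 2% hematocrit (final), incubated under 5% CO2 at 37 C.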
Cycloheximide cs – affects cycloheximide protein synthesis inhibition readout, counter-screen | cell reporter, cycloheximide protein synthesis inhibition counterscreen | max response, % | 12% of 300,000 active | AID 2314; in the data active = max response mostly above about 13%, no sharp cut-off; inactive = mostly below about 14%; also: read at 38.3 µM for the half of the compounds with a filed dose
Shiga toxin inh – Shiga toxin inhibition. Vero cells, Shiga toxin protein synthesis inhibition reporter. inhibition, % at 38.7 µM. 9.2% of 290,000 active. AID 2315; in the data active = inhibition mostly above about 28%, no sharp cut-off; inactive = mostly below about 43%
NS1 inh – influenza NS1 inhibition; Potency, µM (titrated, usually from 46.1 µM); 0.4% of 270,000 active; calls by dose curve; also: actives are rising curves; nearly all actives have a fitted effect of over 50% in size
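Compounds were scored for reversing the slow growth caused by influenza A NS1 in S. cerevisiae, measured by optical density at 600 nm. Assay medium contained 2% galactose at pH 6.0; NS1-free yeast of the same strain were the positive control.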
Of the large screens only hits and unclear results are named; the others gave an inactive call; ! = not confirmed by another sample. Unless noted, calls follow the shape of the dose curve; as a rule, active = well fitted inhibition curve with a large enough effect; inconclusive = small, poorly fitted or top-dose-only effect, or another doubt; inactive = no such curve, though single readings can be large or run the other way.

COC(=O)C1=C(c2ccc(F)cc2OCc2ccccc2)C[C@@H]2CC[C@H]1N2C(=O)NCc1cccc(C(F)(F)F)c1	Pf growth 96h inconclusive, Pf growth 48h 4.7µM (no result: Cycloheximide cs, Shiga toxin inh, NS1 inh)
CCN(CC)c1ccc(Nc2cc3n(c(=O)n2)CCc2cc(OC)c(OC)cc2-3)cc1	Pf growth 96h 10µM, Pf growth 48h inconclusive
Cc1cccc(Cn2c(=O)n(CCCC(=O)NCc3ccco3)c(=O)c3ccccc32)c1	Pf growth 48h inconclusive
CC[N+](C)(CC)CCOC(=O)C(O)(c1ccccc1)c1ccccc1	none (no result: Cycloheximide cs, Shiga toxin inh, NS1 inh)
O=[N+]([O-])c1cccc(/C=N/Nc2nc(C(Cl)(Cl)Cl)nc3ccccc23)c1	Pf growth 96h inconclusive, Pf growth 48h 1µM
c1ccc(-c2ccccc2OCCCN2CCCCCC2)cc1	Pf growth 48h inconclusive (no result: NS1 inh)
O=C(O)c1cnc2ccccc2n1	none
Cn1nc(C(=O)OCC(=O)c2ccc(Br)cc2)c2ccccc2c1=O	none (no result: Cycloheximide cs, Shiga toxin inh, NS1 inh)
CCCC(=O)Oc1ccc(N(C(=O)CCC)S(=O)(=O)c2cccc([N+](=O)[O-])c2)cc1	Pf growth 96h 4.7µM
OC(COC(c1ccc(F)cc1)c1ccc(F)cc1)CN1CCCC1 (centres undefined)	Pf growth 96h inconclusive, Pf growth 48h inconclusive
CCCOc1ccc(-c2nc(N3CCN(CC)CC3)c3ccccc3n2)cc1	Pf growth 96h 12µM, Pf growth 48h 10µM
CN1/C(=C\C(=O)CSc2nnc(N)s2)C(C)(C)c2ccccc21	none
Cc1cc(N/N=C/c2c[nH]c3ccccc23)c2ccccc2n1	none
COc1cc(/C=C(\C#N)c2nc3ccccc3[nH]2)ccc1Oc1ccc([N+](=O)[O-])cn1	Pf growth 96h 4.1µM, Pf growth 48h 5.9µM, Cycloheximide cs 23
CC(=O)Nc1sc(C)c(C)c1C(=O)OCCOc1ccccc1	Cycloheximide cs 48, Shiga toxin inh 113
Cc1ccnc(NC(=O)COc2ccccc2[N+](=O)[O-])c1	Cycloheximide cs 40, Shiga toxin inh 140 (no result: NS1 inh)
Nc1ccc2c(c1)C(=O)N(c1cccc3ccccc13)C2=O	none (no result: Shiga toxin inh)
O=C(NC(=S)Nc1ccccc1Br)C1CCC1	Pf growth 96h inconclusive, Cycloheximide cs 43.2, Shiga toxin inh 50.1
CC(=O)O[C@@]12CO[C@@H]1C[C@H](O)[C@@]1(C)C(=O)[C@H](O)C3=C(C)[C@@H](OC(=O)[C@H](O)[C@@H](NC(=O)OC(C)(C)C)c4ccccc4)C[C@](O)([C@@H](OC(=O)c4ccccc4)[C@H]21)C3(C)C	none (no result: Pf growth 96h, Pf growth 48h, NS1 inh)
CC(C)N1C(=O)S/C(=C/c2ccccc2OCc2ccc(C(=O)O)cc2)C1=O	Shiga toxin inh 31.9 (no result: NS1 inh)
Cc1noc(C)c1C(=O)OCC(=O)Nc1cc(S(=O)(=O)N2CCOCC2)ccc1Cl	none (no result: NS1 inh)
CCOc1ccccc1N(CC(=O)N(C)Cc1ccccc1)S(=O)(=O)c1ccccc1	Pf growth 48h inconclusive, Shiga toxin inh 58
COc1ccc(OC)c(C2C(C(=O)c3ccco3)=C(O)C(=O)N2CC2CCCO2)c1 (centres undefined)	Pf growth 96h inconclusive
COc1cccc(OCc2cc(C(=O)NC3CCOCC3)no2)c1	Cycloheximide cs 46, Shiga toxin inh 82
Brc1ccc(-c2nnc3n2C2(CCCC2)Cc2ccccc2-3)o1	none
Cn1c(N/N=C/c2c[nH]c3ccccc23)nc2ccccc21	Pf growth 96h 1.65µM, Pf growth 48h 7.38µM, Cycloheximide cs 45.4, Shiga toxin inh 166.6
C/C(=N/Nc1nc(-c2ccccc2)cc(-c2ccc(F)cc2)n1)c1cccc(N)c1	Pf growth 48h inconclusive, NS1 inh inconclusive
CC(C)CC(=O)N(c1nnc(-c2cccnc2)s1)C1CCCC1	Pf growth 96h inconclusive, Pf growth 48h inconclusive, Cycloheximide cs 10.9
C[C@@H](NC(=O)c1ncn(Cc2ccccc2)c1C(=O)N[C@H](C)c1ccccc1)c1ccccc1	Pf growth 96h inconclusive, Pf growth 48h 13µM (no result: Cycloheximide cs, Shiga toxin inh, NS1 inh)
COc1cccc(CNC(=O)c2ccc(NS(=O)(=O)c3ccc4[nH]c(=O)[nH]c4c3)cc2)c1	none (no result: Cycloheximide cs, Shiga toxin inh, NS1 inh)
Cc1onc(-c2ccccc2)c1C(=O)Nc1cccc(OC(C)C)c1	Pf growth 96h 13µM
N#Cc1ccccc1Cn1c(=O)n(Cc2ccc(C(=O)NCc3ccco3)cc2)c(=O)c2ccccc21	Pf growth 48h 2.94µM
O=C1CC(c2ccc(F)cc2)CC2=C1C(c1ccc([N+](=O)[O-])o1)Nc1ccccc1N2 (centres undefined)	Pf growth 96h inconclusive, Pf growth 48h inconclusive, Cycloheximide cs 11.8
O=C(NCc1ccccc1Cl)c1cc(=O)[nH]c2ccccc12	none
COc1cc(CNc2ccc3[nH]c(=O)[nH]c3c2)cc(Br)c1OCC(=O)NC(C)(C)C	Pf growth 96h inconclusive (no result: Pf growth 48h)
COc1c(C)cc(C(=O)C2CCCN(Cc3cccc(C)n3)C2)cc1C (centres undefined)	Pf growth 48h inconclusive
CN(C)CCCN(C(=O)c1ccc2c(c1)CCCC2)c1nc2ccc(Cl)cc2s1	Pf growth 96h 1.9µM, Pf growth 48h 8.3µM
Cc1cc(N2C(=O)C3CCCN3C2c2cccc(Cl)c2)no1 (centres undefined)	Pf growth 96h 4.7µM
CC(=O)c1cccc(OCc2cc(C(=O)NC3CCN(Cc4ccccc4)CC3)no2)c1	Pf growth 96h 12µM
COc1ccc(Cl)cc1S(=O)(=O)Nc1ccncc1	none
CC1CCCCC1NC(=O)c1ccc(NC2=NC3CS(=O)(=O)CC3S2)cc1 (centres undefined)	none
Cc1c(NC(=O)/C(C#N)=C/C2CC=CCC2)c(=O)n(-c2ccccc2)n1C (centres undefined)	none (no result: Pf growth 48h)
CN1C(=O)N(C)C(=O)C2(Cc3cc(NC(=O)c4ccc(F)cc4)ccc3N3CCCC32)C1=O (centres undefined)	Pf growth 96h 15µM, Pf growth 48h inconclusive, NS1 inh inconclusive
CS(=O)(=O)N1CCN(c2ccc(NC(=O)Cc3ccccc3)cc2)CC1	none (no result: Pf growth 48h)
N#CC(C(=O)c1ccco1)c1ccccn1 (centres undefined)	Cycloheximide cs 17
O=C(NCc1ccco1)/C(=C\c1cccs1)NC(=O)c1ccsc1	none
CCOc1cc(CNc2ccc(N(C)C)cc2)cc(Br)c1OCC(=O)NC(C)(C)C	Pf growth 96h inconclusive, Pf growth 48h 0.66µM, Cycloheximide cs 36, Shiga toxin inh 38
Cc1ccc(SCc2cc(=O)n(C)[nH]2)cc1	Shiga toxin inh 55.2 (no result: NS1 inh)
CCCCCCCNC(=O)CN1N=C(c2ccc(C)cc2)CCC1=O	none (no result: Pf growth 48h)
COc1cccc(CNC(=O)CSc2nnc3c(n2)[nH]c2ccccc23)c1	none
Cc1ccc(C2c3[nH]c4ccccc4c3C[C@H]3C(=O)N(c4ccccc4C(=O)NCCCN4CCOCC4)C(=O)N23)cc1 (some centres undefined)	Pf growth 96h inconclusive, Pf growth 48h inconclusive
Cc1c(OC(C)C(=O)NCc2cccnc2)ccc2c3c(c(=O)oc12)CCCC3 (centres undefined)	Pf growth 96h 12µM
O=C(c1ccc(CSc2ccc(Cl)cc2)cc1)N1CCOCC1	none
CS(=O)(=O)Nc1cccc(C2=NN(S(=O)(=O)c3ccc(F)cc3)C(c3cccs3)C2)c1 (centres undefined)	Pf growth 96h inconclusive, NS1 inh inconclusive
CCC1(c2ccccc2)NC(=O)N(CC(=O)NC2CCCC2)C1=O (centres undefined)	none (no result: Cycloheximide cs, Shiga toxin inh, NS1 inh)
O=c1c2ccccc2nc(/C=C/c2ccc([N+](=O)[O-])o2)n1CCCO	Pf growth 96h 2.6µM, Pf growth 48h inconclusive, Cycloheximide cs 18
CC(=O)N1N=C(c2ccc(Br)cc2)OC1(C)CC(=O)Nc1ccccc1 (centres undefined)	Pf growth 96h inconclusive
CC(Oc1ccc2c3c(c(=O)oc2c1)CCC3)C(=O)NCc1cccnc1 (centres undefined)	Pf growth 96h inconclusive
CC(C)(C)c1cc(S(=O)(=O)CCc2ccncc2)cc(C(C)(C)C)c1F	Pf growth 48h inconclusive
COc1ccc(C(=O)c2c(C)c3ccccc3n2CC(O)CNC(C)C)cc1 (centres undefined)	Pf growth 96h inconclusive, Pf growth 48h 11.7µM
COc1ccccc1N1CCN(C(=O)c2ccc(-c3ccc(Cl)cc3)o2)CC1	Pf growth 96h 12µM, Pf growth 48h inconclusive (no result: Cycloheximide cs, Shiga toxin inh, NS1 inh)
